Test results from PubChem BioAssay (NCATS).
Inconclusive results are not listed. A number with no mark means an inactive call. Calls of active or inactive are those of the source. The call rests on the fitted dose curve; in most records, active means well fitted inhibition curve with a large enough effect; inconclusive means small, poorly fitted or top-dose-only effect; inactive means flat fitted curve, though single readings scatter.

Key:
TAB113 = assay: qHTS profiling for inhibitors of Plasmodium falciparum proliferation (AID 504749); further: potency means the concentration at half of the fitted maximal effect; conditions: P. falciparum in erythrocytes, SYBR Green DNA, 72 h; series mostly up to 28.7 µM
Outline: (§1)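 P. falciparum-infected erythrocytes (0.3% parasitemia, 2.5% hematocrit final) were exposed to compounds for 72 h at 37 C in 5% CO2, then lysed with SYBR Green buffer overnight at room temperature; parasite DNA fluorescence was normalized to artemisinin and DMSO controls.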

TAB165 = assay: as above; conditions: P. falciparum in erythrocytes, SYBR Green DNA, 72 h; series mostly up to 28.7 µM
Outline: as §1

W2 = assay: as above; conditions: P. falciparum in erythrocytes, SYBR Green DNA, 72 h; series mostly up to 28.7 µM
Outline: as §1

CRL-7250 = normal cell line; assay: Cytotoxic Profiling of Annotated Libraries Using Quantitative High-Throughput Screening (AID 1296008); conditions: Five cell lines viability, CellTiter-Glo ATP luminescence, 48-72 h; max response: active compounds read low; further: potency means the concentration at half of the fitted maximal effect; on max response: on the % scale 0 is the no-effect control and ±100 the full control effect
Outline: (§2)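 Compounds were pin-transferred onto cells and incubated 48 or 72 hr at 37 degree Celsius, 95% humidity. CellTiter-Glo was added, plates sat 10 min at room temperature, then ATP-coupled luminescence was imaged as the viability read-out.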

HEK293 = assay: as above; conditions: Five cell lines viability, CellTiter-Glo ATP luminescence, 48-72 h; max response: active compounds read low
Outline: as §2

HaCat [1] = assay: as above; conditions: Five cell lines viability, CellTiter-Glo ATP luminescence, 48-72 h; max response: active compounds read low
Outline: as §2

NIH3T3 = assay: as above; conditions: Five cell lines viability, CellTiter-Glo ATP luminescence, 48-72 h; max response: active compounds read low
Outline: as §2

KB-3-1 = assay: as above; conditions: Five cell lines viability, CellTiter-Glo ATP luminescence, 48-72 h; max response: active compounds read low
Outline: as §2

HACAT [2] = assay: qHTS assay to identify novel small-molecules to repurpose for Merkel cell carcinoma treatment (AID 1296009); conditions: MCC and control cell lines, CellTiter-Glo viability, 72 h; at 44.8 µM (top of the series) unless noted
Outline: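 Cells exposed to NPC (8-point) and MIPE (11-point) compound dilutions for 72 hr at 37 degree celsius; viability read by CellTiter-Glo luminescence, normalized to no-cell and DMSO in-plate controls.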
Further: nearly all actives have a fitted effect of over 60% in size.

SMILES | Potency (TAB113) | Potency (TAB165) | Potency (W2) | max response (CRL-7250) | max response (HEK293) | max response (HaCat [1]) | max response (NIH3T3) | Potency (HEK293) | max response (KB-3-1) | outcome (CRL-7250) | Potency (HaCat [1]) | outcome (HaCat [1]) | outcome (HACAT [2])
c1ccc(CC2=NCCN2)cc1 | inactive | inactive | inactive | 1.69% | -22.9% | -10.1% | -5.64% | – | – | – | – | – | –
C#C[C@]1(OC(C)=O)CC[C@H]2[C@@H]3CCC4=C/C(=N/O)CC[C@@H]4[C@H]3CC[C@@]21CC | inactive | inactive | – | -7.16% | – | 2.29% | 2.39% | 13.3 µM (active) | – | – | – | – | –
O=C(O)C(Cc1cc(I)c(O)c(I)c1)c1ccccc1 (stereo not drawn) | inactive | inactive | inactive | -5.72% | 1.09% | -3.38% | -19.3% | – | -19.5% | – | – | – | –
Clc1cccc(C(c2ccc3nc[nH]c3c2)n2ccnc2)c1 (stereo not drawn) | – | 7.94 µM (active) | – | -3.34% | 1.25% | -3.24% | -0.487% | – | 11.8% | – | – | – | –
O=S(c1cc(Cl)cc(Cl)c1O)c1cc(Cl)cc(Cl)c1O | – | 0.355 µM (active) | – | – | -2.46% | -16.1% | 1.36% | – | -2.92% | inactive | – | – | –
O=C(O)CCC(=O)Nc1ccc(S(=O)(=O)Nc2nccs2)cc1 | inactive | inactive | inactive | -7.17% | -13.9% | -28.4% | -7.15% | – | – | – | – | – | –
Cc1cc(C)cc(OCC2CNC(=O)O2)c1 (stereo not drawn) | inactive | inactive | – | 2.93% | 3.06% | -13.4% | 0.518% | – | – | – | – | – | –
O=[N+]([O-])c1cccc(S(=O)(=O)NCCNS(=O)(=O)c2cccc([N+](=O)[O-])c2)c1 | inactive | – | – | – | -16% | 0.408% | -4.18% | – | – | inactive | – | – | –
CCCN(CCC)S(=O)(=O)c1ccc(C(=O)O)cc1 | inactive | inactive | inactive | -3.77% | 3.98% | – | – | – | 20.4% | – | 18.8 µM (active) | – | –
O=C(Nc1ccc([N+](=O)[O-])cc1)Nc1ccc([N+](=O)[O-])cc1 | inactive | inactive | 2.39 µM (active) | -8.01% | – | – | – | 8.41 µM (active) | -1.19% | – | – | inactive | inactive
COc1cc(C(=S)N2CCOCC2)ccc1O | – | inactive | inactive | -4.16% | -23.8% | -11.5% | -6.82% | – | 12.3% | – | – | – | –
